Results on 15 molecules are retold here after ChEMBL document CHEMBL4513146, “CO-ADD screening of Karazin Kharkiv National University (Ukraine) compounds”.

Usually Inhibition stands for the relative decrease from the control value, in per cent.

Structures are written as SMILES. Results with a measured potency or affinity are listed apart.

The test system of the experiment is Candida albicans. The conditions noted are these: Concentration 32 ug.mL-1; ASSAY_TEST Inhibition of Fungal Growth; detection method Absorption (OD530).
On to `Cc1ccc(-c2ccc3nn(CC(=O)N4CCN(c5ccccc5)CC4)c(=O)n3n2)cc1C`, for which the Inhibition was 0.84%. Next, `CC(C)CCn1c(=O)c2sccc2n2c(=O)n(Cc3c(F)cccc3Cl)nc12`: 9.98%; `CC(C)c1ccc(N(Cc2ccccc2)S(=O)(=O)c2cccn3cnnc23)cc1`: 6.69%; `O=C(Cn1nc2nc(Nc3ccc(F)cc3)ccn2c1=O)NCc1ccc(F)cc1Cl`: 1.62%. Under `CCOc1ccc(-n2ccn3c(SCC(=O)Nc4ccc(F)cc4F)nnc3c2=O)cc1` stands 3.41%; under `COc1cccc(-n2ccn3c(SCC(=O)c4cccc(Cl)c4)nnc3c2=O)c1`, 2.28%. Under `O=C(Cn1nc2c(Sc3ccccc3)nccn2c1=O)Nc1cc(F)ccc1F` stands 0.26%. For `O=c1c2sccc2n2c(=O)n(Cc3cccc(Br)c3)nc2n1Cc1cccs1`, the Inhibition was determined as 62.43%. `CCCCNC(=O)Cn1nc2n(Cc3ccco3)c(=O)c3sccc3n2c1=O`: the Inhibition is given as 0.44%. Under `O=C(CSc1nnc2c(=O)n(-c3ccc(Br)cc3)ccn12)Nc1ccc(F)cc1` stands 10.99%; under `COc1ccc(-c2cc3c4nn(CC(=O)NCc5ccc(Cl)cc5)c(=O)n4ccn3n2)cc1`, 0.12%. Next, `CC(C)c1nnc2c(SCC(=O)Nc3ccccc3C(F)(F)F)nc3ccccc3n12`: 0.36%; `CCCCOc1ccc(-c2cc3c4nnc(SCC(=O)Nc5ccc(F)cc5)n4ccn3n2)cc1`: -1.37%. Under `CCCCOc1ccc(-c2cc3c4nnc(SCC(=O)NCc5ccc(OC)cc5)n4ccn3n2)cc1` stands 17.75%. With `COc1cccc(Oc2nccn3c(=O)n(CC(=O)NCc4ccc(SC)cc4)nc23)c1`, the Inhibition was determined as 2.58%.
